Shown are actives, neighbours in structure and some others; about 28% of the full set was active somewhere.
CYP2C9 inh: blockers of cytochrome P450 2C9 activity – biochemical, luminescence, ADME assay, primary screen. AID 777, 2007. P11712. CYP2C9 Supersomes, luciferin-H conversion. actives 20% (n = 96,000). inhibition, % at 5 µM;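 active = blocking of liver enzyme CYP2C9 beyond about 50% at 5 µM, limit read from the data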
Mac1 fbg enh: enhancers of CD11b/CD18 adhesion to fibrinogen, primary screen, K562 cells, luminescence. ATPlite luminescence. activation, % at 10 µM. Integrin beta-2 (Homo sapiens) + Integrin alpha-M (Homo sapiens), P05107+P11215. AID 1499, 2009. actives 0.07% (n = 93,000);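 active = 10 µM primary screen giving 50% or more activity, confirmed by 40% or more on retest at that dose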
CD11b adhes inh: inhibitors of CD11b/CD18 adhesion to fibrinogen, primary screen, K562 cells, luminescence; inhibition, % at 10 µM; ATPlite luminescence; Mn2+ added to activate the integrin; actives 0.54% (n = 93,000); Integrin beta-2 (Homo sapiens) + Integrin alpha-M (Homo sapiens), P05107+P11215;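 active = primary inhibition of 50% or more at 10 µM, then 40% or more on retest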
CYP2C9 act: human CYP2C9 activators, primary screen, biochemical, luminescence. actives 1.4% (n = 96,000). Cytochrome P450 2C9 (Homo sapiens), P11712. recombinant CYP2C9, luciferin-H conversion; hits give high values; factor 1 = untreated enzyme, 0 = blocked. activation factor at 5 µM;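 active = activation factor of 2 or more for CYP2C9 at a 5 µM dose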;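 note: 0 = sulfaphenazole-blocked wells and 1 = vehicle-only wells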
CYP2C19 act: human CYP2C19 activators, primary screen, biochemical, luminescence | Cytochrome P450 2C19 (Homo sapiens), P33261 | recombinant CYP2C19, luciferin-H EGE luminescence; hits give high values; 0 = fully inhibited enzyme, 1 = untreated enzyme | activation factor at 5 µM | 96,000 tested, under 10 active | AID 1025, 2008;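 active = activation factor of at least 2 at 5 µM in the primary screen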;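 note: 0 = wells with 2.5 mM tranylcypromine and 1 = vehicle-only wells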
Target sequence (P33261 whole entry, looked up): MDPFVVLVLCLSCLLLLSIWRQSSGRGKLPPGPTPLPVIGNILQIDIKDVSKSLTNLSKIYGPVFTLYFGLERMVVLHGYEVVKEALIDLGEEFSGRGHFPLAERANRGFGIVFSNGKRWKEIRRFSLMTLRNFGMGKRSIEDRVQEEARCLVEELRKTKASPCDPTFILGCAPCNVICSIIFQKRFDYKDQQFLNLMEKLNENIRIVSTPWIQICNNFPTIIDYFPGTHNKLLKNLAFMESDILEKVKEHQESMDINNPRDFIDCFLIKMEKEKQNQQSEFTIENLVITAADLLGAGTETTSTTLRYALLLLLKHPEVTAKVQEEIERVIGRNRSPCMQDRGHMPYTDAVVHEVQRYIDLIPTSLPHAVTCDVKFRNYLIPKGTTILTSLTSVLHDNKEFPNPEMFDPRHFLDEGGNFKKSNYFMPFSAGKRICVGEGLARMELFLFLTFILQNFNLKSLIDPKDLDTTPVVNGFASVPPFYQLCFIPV
CYP2C19 inh: blockers of cytochrome P450 2C19 activity – biochemical, luminescence, ADME assay, primary screen. inhibition, % at 5 µM. P33261. CYP2C19 Supersomes, luciferin-H EGE luminescence, 30 min. AID 778, 2007. actives 21% (n = 96,000);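 active = CYP2C19 inhibition above a set limit at 5 µM in the primary screen, cut at about 50% in these data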;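 note: plate controls were negative control wells for no effect and 2.5 mM tranylcypromine positive control for full effect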
* hit, by the source's call; . = not tested or not shown.

SMILES	CYP2C9 inh	Mac1 fbg enh	CD11b adhes inh	CYP2C9 act	CYP2C19 act	CYP2C19 inh
S=C(NCc1ccccn1)Nc1ccc(Cl)c(Cl)c1	25	-1	-5	0.8	0.5	51*
CCOC(=O)C1=C(C)OC(N)=C(C#N)C1c1c(C)nn(-c2ccccc2)c1Cl (centres undefined)	74*	1	-10	0.3	0.2	83*
O=C(NC(Cc1ccccc1)C(=O)NCc1ccccn1)c1ccco1 (centres undefined)	7	2	7	0.9	0.7	26
COc1ccc(C/C(C)=N/NC(=S)Nc2ccc(C)c(C)c2)cc1	.	0	-7	.	.	.
O=C(NCCc1ccccc1)C1CC(c2ccccc2O)=NO1 (centres undefined)	33	-5	-1	0.7	0.1	87*
COc1ccc(-c2cn3cc(Cl)ccc3n2)cc1OC	79*	-2	-11	0.2	0.2	80*
COc1ccccc1-c1nnc(SCC(=O)Nc2c(Cl)cccc2Cl)o1	74*	3	-18	0.3	0.2	85*
CCNC(=O)CN(Cc1ccccc1)S(=O)(=O)c1ccccc1	38	-2	-2	0.6	0.6	42
C/C(=N\NC(=O)c1c(Cl)c(C)nn1C)c1cccc(NC(=O)COc2ccccc2)c1	43	-7	17	0.6	0.7	28
CN1/C(=C\C(=O)COC(=O)Cn2nnc(-c3ccccc3)n2)C(C)(C)c2ccccc21	74*	-5	4	0.3	0.9	12
CCOc1ccc(C2C=C(c3ccc(C)cc3)Nc3ncnn32)cc1 (centres undefined)	46	1	-17	0.5	0.8	17
COc1ccc(N(CC(=O)NCc2cccs2)S(=O)(=O)c2c(C)nn(C)c2C)cc1	32	0	5	0.7	0.3	72*
O=C(Nc1nnc(C2CCCC2)s1)C1CCC1	56*	-4	-10	0.4	0.7	33
CCCCc1noc2c1/C(=N\O)CC(c1ccccc1)C2 (centres undefined)	77*	0	-36	0.2	0.5	48
Cc1ccc(C)c(NC(=O)c2ncn[nH]2)c1	5	1	-3	0.9	1	0
ONC(=Nc1ccccc1)c1ccc(Cl)cc1	49	3	-2	0.5	0.1	90*
Cn1c(CN2CCCCC2)nc2cc(NS(=O)(=O)c3ccc(Cl)cc3)ccc21	67*	-1	.	0.3	0.6	42
CCC1Oc2ccc(C)cc2N(CC(=O)NCC2COc3ccccc3O2)C1=O (centres undefined)	38	2	4	0.6	0.1	93*
CC1CCc2sc(C(=O)OCC(=O)NCc3ccc(F)cc3)cc2C1 (centres undefined)	.	-6	17	.	.	.
CCc1nc(N2CCN(Cc3ccc4c(c3)OCO4)CC2)c2oc3ccccc3c2n1	51*	1	9	0.5	0.7	32
CCOC(=O)Cn1c(=O)c2c(nc(N3CCCCC3)n2Cc2ccccc2)n(C)c1=O	31	3	-11	0.7	0.8	17
Cc1ccc(NC(=O)c2ocnc2C)cc1Cl	-2	0	-2	1	1	4
Cc1c(NC(=O)CSc2nnc(-c3cccc(Cl)c3)o2)c(=O)n(-c2ccccc2)n1C	32	3	-21	0.7	1	0
CCn1c(Cc2ccccc2)nnc1SCC(=O)Nc1nnc(-c2ccccc2)s1	30	-4	-3	0.7	0.5	48
Cc1cc(C)n2c(SC/C(O)=C(\C#N)c3nc4ccccc4[nH]3)nnc2n1	30	27	-3	0.7	0.8	16
SMILES	CYP2C9 inh	Mac1 fbg enh	CD11b adhes inh	CYP2C9 act	CYP2C19 act	CYP2C19 inh
COc1ccc(NC(=S)NC(NC(=O)/C=C/c2ccccc2)C(Cl)(Cl)Cl)cc1 (centres undefined)	80*	.	.	0.2	0.8	24
c1ccc(-c2nc(NCc3cccnc3)c3oc4ccccc4c3n2)cc1	58*	-3	5	0.4	0.6	35
CCOC(=O)C1CCCN(c2c(Nc3cc(C)cc(C)c3)c(=O)c2=O)C1 (centres undefined)	31	2	-8	0.7	0.6	40
COc1cccc(CNCCSc2nnnn2C)c1	-11	0	12	1.1	0.3	71*
COC(=O)C1C(=O)C2=C(CC1C)NC(C)=C(C(=O)OCc1ccc(OC)cc1)C2c1ccc(C)o1 (centres undefined)	80*	6	6	0.2	0.4	61*
COC(=O)CC1SC(=O)NC1=Nc1ccc(OC)cc1 (centres undefined)	18	-2	0	0.8	0.6	40
O=C(NC(NC(=O)c1ccccc1)c1ccccc1)c1ccccc1	4	2	14	1	0.9	8
Cc1cccc(OCCn2nc(C(=O)O)c3ccccc3c2=O)c1	68*	-1	10	0.3	0.3	72*
CC1CCN(CCCn2c(=S)[nH]c3ccccc3c2=O)CC1	-13	-1	6	1.1	1	4
COC(=O)c1cc(NS(=O)(=O)c2ccc(NC(C)=O)cc2)cc(C(=O)OC)c1	38	.	.	0.6	0.5	53*
CCCc1cc(=O)[nH]c(SCC(=O)N(Cc2ccccc2)C(C)C)n1	85*	-4	-8	0.2	0.3	68*
CC1=[N+]([O-])C(C)(C)CC(C)(C)c2ccccc21	14	-2	2	0.9	0.9	12
CC(C)(C)n1nnnc1C(c1cccs1)N1CCN(c2ccccc2)CC1 (centres undefined)	79*	2	-29	0.2	0.9	10
CC(Oc1ccccc1)C(=O)Nc1cccc(F)c1 (centres undefined)	24	-4	-8	0.8	0.6	38
COc1cc(C)c2occ(/C(C)=N\O)c2c1	12	-2	0	0.9	0.9	15
CN(C(=O)CSc1nc(-c2ccccc2)cn1N)C(c1ccccc1)c1ccccc1	76*	-1	8	0.2	0.8	24
Oc1c(Cl)cc(Cl)cc1C(C#Cc1ccccc1)N1CCOCC1 (centres undefined)	67*	-6	-3	0.3	0.8	24
COc1ccccc1CN1C(=O)c2cccc3cccc(c23)C1=O	.	-3	0	.	.	.

Compound activity (PubChem)
